This is a sample that favours compounds with a hit; in the whole collection about 12% have one here.
PLK1 PBD block – PLK1 (human) polo-box domain binding inhibition; P53350; Plk1 PBD binding of FITC phosphopeptide, fluorescence polarization; Potency, µM, inactives show max response, negative = inhibition, actives largely listed as inhibitors; 2.8% of 360,000 active; AID 720504; further: series mostly up to about 57 µM; on the % scale 0 is the no-effect control and ±100 the full control effect; nearly all actives have a fitted effect of over 65% in size
BAZ2B inh – inhibitors of human BAZ2B bromodomain | Potency, µM (doses to about 114 µM), for the others: at the top dose activity change, negative = inhibition, most hits filed as inhibitors | Q9UIF8 | AlphaScreen BAZ2B-H3K14Ac peptide displacement | 4.4% of 360,000 active; further: on the % scale 0 is the no-effect control and ±100 the full control effect; nearly all actives have a fitted effect of over 60% in size
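Protein-peptide AlphaScreen: BAZ2B 50 nM, b-H3K14Ac 50 nM, 1x PBS pH 7.4 + 0.01% Tween-20. Preincubation 30 min RT; cpd 30 min RT (top 110 uM); beads 20 min RT, light-protected.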
G9a inh – inhibitors of human histone lysine methyltransferase G9a | Q96KQ7 | G9a H3K9 monomethylation, AlphaScreen, 2 h | Potency, µM (highest dose often 102 µM), inactives show top-dose activity, negative = inhibition, hits mostly inhibitors | 8.8% of 350,000 active | AID 504332; further: on the % scale 0 is the no-effect control and ±100 the full control effect; nearly all actives have a fitted effect of over 75% in size
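Signal arises when biotinylated H3K9 peptide, once monomethylated, bridges streptavidin donor and antibody-captured acceptor beads. Enzyme at 20 nM was preincubated 15 min with test compounds; peptide 500 nM and SAM 20 uM then reacted for 2 h.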
JMJD2A Tudor inh – inhibitors of human JMJD2A Tudor domain; 4.4% of 390,000 active; Potency, µM (series often up to 114 µM), inactives show at the top dose activity change, negative = inhibition, usual class: inhibitors; O75164; AlphaScreen JMJD2A-Tudor / H3K4me3 peptide binding; further: on the % scale 0 is the no-effect control and ±100 the full control effect; nearly all actives have a fitted effect of over 50% in size
Sfp inh – Sfp phosphopantetheinyl transferase inhibition. AID 1490. Biochemical Sfp PPTase activity, qHTS. Q9F4F7. 3.5% of 310,000 active. Potency, µM, inactives show largest response in the series, negative = inhibition, most hits filed as inhibitors;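 further: the enzyme is Sfp with the accession as filed and its product quenches rhodamine fluorescence; 0% = enzyme reaction without inhibitor and -100% = no enzyme wells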
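Fluorescence-quenching assay: 15 nM Sfp-PPTase preincubated 15 min at room temperature with compound, then 5 uM rhodamine-CoA and 12.5 uM BHQ-2-labelled YbbR peptide added. Fluorescence (ex 525/em 598 nm) read at start and after 30 min; difference gives rate.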
HP1b binding inh – HP1-beta chromodomain-methylated histone interaction inhibition | AlphaScreen HP1-beta / biotin-H3K9me3 peptide binding | P83916 | Potency, µM (series often up to 114 µM), for the others: top-dose activity change, negative = inhibition, hits mostly inhibitors | 0.56% of 390,000 active; further: nearly all actives have a fitted effect of over 70% in size
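AlphaScreen: HP1-beta (50 nM) preformed 30 min with biotin-H3(1-18)K9me3 peptide (50 nM) in PBS pH 7.4, 0.01% Tween-20. Compound added for 30 min at RT, then streptavidin donor/nickel chelate acceptor beads (10 ug/mL) for 30 min.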
* hit, by the source's call; u = inconclusive; x = no result shown; [ ] = dose if it differs, or a comment. The call rests on the fitted dose curve; in most records, active means well fitted curve in the direction sought with a large enough effect; inconclusive means small, poorly fitted or top-dose-only effect, or another doubt; inactive means no such curve, though single readings can be large; an effect the other way counts as inactive or inconclusive. Potency means the concentration at half of the fitted maximal effect.

SMILES	PLK1 PBD block	BAZ2B inh	G9a inh	JMJD2A Tudor inh	Sfp inh	HP1b binding inh
CCCCn1c(N)c(N(CC(C)C)C(=O)COC(=O)c2ccccc2NCCO)c(=O)[nH]c1=O	0.0%	70.8µM*	3.98µM*	2.1%	x	24.2%
COc1ccc(S(=O)(=O)N2CCC(C(=O)Nc3ccccc3N3CCCC3)CC2)cc1OC	-2.1%	-36.4%	44.7µM*	-21.6%	8.1%	10.7%
Cc1ccc(S(=O)(=O)N2CCOCC2)cc1NC(=O)CSc1nc2ccccc2c(=O)n1Cc1ccccc1	-13.5%	-0.3%	19.9%[59 µM]	-16.8%	0.4%	14.1%
Cc1cc(C(=O)O)c(=O)[nH]c1C	-7.6%	u	70.8µM*	22.4µM*	12.6%	-4.9%
COc1cccc(CCNC(=O)c2c(O)nc3cc(C)ccn3c2=O)c1	x	4.5%	5.8%[59 µM]	-20.4%	x	8.3%
COc1ccc(C)cc1NC(=O)COC(C)=O	-0.5%	-3.0%	-7.0%[59 µM]	-7.5%	-14.9%	16.8%
COC(=O)C(C)Sc1snnc1-c1ccccc1 (stereo unspecified)	-16.1%	3.1%	-31.6%[59 µM]	13.2%	-8.4%	51.2%
COc1cccc(OCCOc2ccc(/C=C3/SC(=S)NC3=O)cc2)c1	9.47µM*	44.7µM*	7.94µM*	56.2µM*	50.1µM*	u
Cc1sc2nc(CSc3ccc([N+](=O)[O-])c(C(F)(F)F)c3)[nH]c(=O)c2c1C	-14.0%	-35.6%	u	-21.5%	56.2µM*	15.9%
Cc1ccc(S(=O)(=O)N[C@H](C(=O)OCC(=O)NC(=O)c2cccn2C)C(C)C)cc1	-14.1%	x	x	-29.7%	x	-6.8%
COc1ccccc1OCCCOc1c(C)cc(C)cc1Br	-1.6%	151.4%	103.0%[59 µM]	87.3%	-3.2%	177.2%
Cc1cc(C)cc(-n2c(SCC(=O)NCc3ccc4c(c3)OCO4)nc3ccccc3c2=O)c1	-3.1%	6.1%	30.7%[59 µM]	-3.8%	-4.6%	39.5%
O=S(=O)(c1cccs1)N1CN(Cc2ccc(Cl)cc2)c2nc3ccccc3nc21	-1.3%	-2.4%	54.5%[59 µM]	2.6%	13.2%	52.1%
COCCSc1nnc(NS(=O)(=O)c2ccccc2)s1	u	u	28.2µM*	-6.2%	-22.7%	26.0%
COc1ccc(/C=C2/C(=O)N(c3ccccc3)N=C2C)cc1OC	2.99µM*	-12.0%	70.8µM*	-30.1%	12.8%	4.3%
CCOC(=O)CN1CC23C=CC(O2)C(C(=O)NCc2ccc(F)cc2)C3C1=O (stereo unspecified)	-8.4%	-2.0%	22.4µM*	0.0%	17.0%	57.4%
Cc1ccccc1-c1cc(-n2ccnc2)ncn1	x	x	x	x	3.6%	x
CCOC(=O)c1cc(C#N)c(SCC(=O)OC)[nH]c1=O	-5.4%	-9.0%	x	-5.6%	50.1µM*	31.0%
O=c1c2c([N+](=O)[O-])cc([N+](=O)[O-])cc2sn1Cc1ccccc1	0.752µM*	3.55µM*	1µM*	4.47µM*	2.24µM*	u
CC(C)C(NC(=O)CSCc1ccc([N+](=O)[O-])cc1)C(C)C	-17.6%	17.0%	u	-11.3%	u	25.0%
COc1cc(C)c(C(=O)Oc2cc(C)c(C(=O)O)c(O)c2C)c(OC)c1C	37.7µM*	-28.5%	u	-31.3%	-14.9%	14.4%
CN(C)CCCN1c2ccccc2Sc2ccc(C(F)(F)F)cc21	-0.4%	31.6µM*	-7.7%[59 µM]	u	-4.4%	-15.4%
Cc1cc(C)n(/N=C/c2ccc(O)cc2)c(=O)c1C#N	29.9µM*	-9.1%	-1.2%	-31.1%[57.1 µM]	9.7%	13.4%
O=C(CC1C(=O)NCCN1Cc1ccc(-c2ccccc2)cc1)NCCOc1cccnc1 (stereo unspecified)	-7.2%	-9.2%	50.1µM*	-27.7%	-13.9%	11.3%
Cc1cccc(N=Cc2c(O)cc(C)oc2=O)c1	-7.4%	11.5%	u	-7.1%	12.0%	5.5%
